Measured values reported in the supplement of paper PMC12494721.
Counter-ions that a name gives are not always drawn.

Experiments:
Conditions in all cases: incubation time: 27 h, anaerobic, 37 °C;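 for the amine columns active = adjusted P below 0.05 in both replicates with a change the same way and a mean fold change under 0.8 or over 1.25; inactive = the rest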
[1] = test system: Clostridium sporogenes DSM 1664; assay: growth (OD595) fold change vs plate DMSO controls (fold change (ratio)); higher = more growth
Procedure, shortened: (§1)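 Anaerobic 27 h, 37 °C mGAM 96-well cultures were shaken, then read for absorbance at 595 nm. Values were blank-subtracted and corrected for compound background using 20 µM compound solutions in water. A calibration factor of 5 converted them to OD. Growth is the fold change versus the median of plate DMSO controls. Fold changes above 1.5 were set to NA, and values are the mean of 2 biological replicates.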

[2] = test system: Escherichia coli IAI1; assay: as above
Procedure, shortened: as §1

[3] = test system: Klebsiella aerogenes DSM 30053; assay: as above
Procedure, shortened: as §1

[4] = test system: Ruminococcus gnavus DSM 108212; assay: as above
Procedure, shortened: as §1

[5] = test system: Klebsiella aerogenes DSM 30053; assay: fold change of Histamine concentration vs plate DMSO controls (fold change (ratio)); higher = more amine produced, active = hit call of the paper (significant change in both replicates, either direction)
Procedure, shortened: (§2)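 Amine values are fold changes relative to DMSO-only wells on the same plate. They derive from 27 h, 37 °C anaerobic mGAM cultures of four gut bacterial strains in 80 µL wells, dosed at 20 µM final, or 50 µM final for sweeteners. Extraction of the whole culture, LC–triple-quadrupole MS in dynamic MRM mode, external calibration curves and within-batch drift correction were used, with 2 biological replicates averaged.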

[6] = test system: Clostridium sporogenes DSM 1664; assay: fold change of Tryptamine concentration vs plate DMSO controls (fold change (ratio)); higher = more amine produced, active = hit call of the paper (significant change in both replicates, either direction)
Procedure, shortened: as §2

[7] = test system: Ruminococcus gnavus DSM 108212; assay: as above
Procedure, shortened: as §2

[8] = test system: Escherichia coli IAI1; assay: fold change of Putrescine concentration vs plate DMSO controls (fold change (ratio)); higher = more amine produced, active = hit call of the paper (significant change in both replicates, either direction)
Procedure, shortened: as §2

[9] = test system: Klebsiella aerogenes DSM 30053; assay: as above
Procedure, shortened: as §2

[10] = test system: Escherichia coli IAI1; assay: fold change of Cadaverine concentration vs plate DMSO controls (fold change (ratio)); higher = more amine produced, active = hit call of the paper (significant change in both replicates, either direction)
Procedure, shortened: as §2

[11] = test system: Klebsiella aerogenes DSM 30053; assay: as above
Procedure, shortened: as §2

[12] = test system: Ruminococcus gnavus DSM 108212; assay: fold change of 2-Phenylethylamine concentration vs plate DMSO controls (fold change (ratio)); higher = more amine produced, active = hit call of the paper (significant change in both replicates, either direction)
Procedure, shortened: as §2

| SMILES | growth [1] | growth [2] | growth [3] | growth [4] | fold change of Histamine concentration [5] | fold change of Tryptamine concentration [6] | fold change of Tryptamine concentration [7] | fold change of Putrescine concentration [8] | fold change of Putrescine concentration [9] | fold change of Cadaverine concentration [10] | fold change of Cadaverine concentration [11] | fold change of 2-Phenylethylamine concentration [12] |
| --- | --- | --- | --- | --- | --- | --- | --- | --- | --- | --- | --- | --- |
| Nc1ccc(C(=O)O)c(O)c1 [Aminosalicylic acid] (20 µM) | 1.11 | 1.02 | 1.02 | 0.97 | 1.06 (inactive) | 1 (inactive) | 0.999 (inactive) | 1.01 (inactive) | 1.01 (inactive) | 1.02 (inactive) | 0.98 (inactive) | 0.981 (inactive) |
| CCCCNc1cc(C(=O)O)cc(S(N)(=O)=O)c1Oc1ccccc1 [Bumetanide] (20 µM) | 1.19 | 1.01 | 1 | 0.971 | 0.994 (inactive) | 1.03 (inactive) | 1.05 (inactive) | 1.04 (inactive) | 1.02 (inactive) | 1.03 (inactive) | 1 (inactive) | 1.07 (inactive) |
| c1ccc2c(c1)Cc1ccccc1-2 [Fluorene] (20 µM) | 1 | 1.04 | 1.07 | 1.09 | 0.932 (inactive) | 0.97 (inactive) | 1 (inactive) | 1.05 (inactive) | 1.02 (inactive) | 0.914 (inactive) | 1.02 (inactive) | 0.967 (inactive) |
| Oc1c(Cl)cc(Cl)c(Cl)c1Cc1c(O)c(Cl)cc(Cl)c1Cl [Hexachlorophene] (20 µM) | 0 | 0.943 | 0.999 | 0 | 1.17 (inactive) | 0.0251 (active) | 0.0326 (active) | 0.982 (inactive) | 1.02 (inactive) | 1.1 (inactive) | 1.02 (inactive) | 0.0393 (active) |
| CCCc1nc2c(C)cc(-c3nc4ccccc4n3C)cc2n1Cc1ccc(-c2ccccc2C(=O)O)cc1 [Telmisartan] (20 µM) | 0.962 | 0.99 | 1.02 | 0.953 | 1.02 (inactive) | 0.911 (inactive) | 0.966 (inactive) | 1.04 (inactive) | 1.01 (inactive) | 1.05 (inactive) | 0.996 (inactive) | 1.01 (inactive) |
| C#C[C@]1(OC(C)=O)CC[C@H]2[C@@H]3CCC4=CC(=NO)CC[C@@H]4[C@H]3CC[C@@]21CC (mixture of isomers) [Norgestimate] (20 µM) | 1.25 | 0.998 | 1.01 | 0.991 | 1.01 (inactive) | 0.656 (inactive) | 0.888 (inactive) | 1.05 (inactive) | 0.985 (inactive) | 1.02 (inactive) | 0.993 (inactive) | 0.905 (inactive) |
| CC(C(=O)O)c1ccc(N2CC=CC2)c(Cl)c1 (stereo unspecified) [Pirprofen] (20 µM) | 1.03 | 1.01 | 0.978 | 0.973 | 1.04 (inactive) | 0.987 (inactive) | 1.06 (inactive) | 1.04 (inactive) | 0.957 (inactive) | 0.95 (inactive) | 0.981 (inactive) | 1.15 (inactive) |
| CCn1cc(C(=O)O)c(=O)c2ccc(C)nc21 [Nalidixic acid sodium salt] (20 µM) | 1.09 | 0.265 | 0.814 | 1.13 | 1.43 (inactive) | 0.991 (inactive) | 1.02 (inactive) | 0.671 (inactive) | 1.05 (inactive) | 1.69 (inactive) | 0.966 (inactive) | 1.07 (inactive) |
| Cc1c(N(C)C)c(=O)n(-c2ccccc2)n1C [Amidopyrine] (20 µM) | 0.923 | 1.02 | 0.997 | 1.18 | 0.997 (inactive) | 0.979 (inactive) | 1.16 (inactive) | 0.995 (inactive) | 0.986 (inactive) | 0.985 (inactive) | 1.03 (inactive) | 1.19 (inactive) |
| O=c1n(CCCN2CCN(c3cccc(Cl)c3)CC2)nc2ccccn12 [Trazodone hydrochloride] (20 µM) | 1.09 | 0.982 | 0.987 | 1.06 | 1.03 (inactive) | 0.988 (inactive) | 0.809 (inactive) | 1.01 (inactive) | 0.997 (inactive) | 0.982 (inactive) | 0.99 (inactive) | 0.799 (inactive) |
| N[C@@H](Cc1ccc(O)c(O)c1)C(=O)O [Levodopa] (20 µM) | 1.09 | 0.977 | 0.989 | 0.94 | 1.05 (inactive) | 1.03 (inactive) | 1.03 (inactive) | 1 (inactive) | 1.02 (inactive) | 0.975 (inactive) | 0.997 (inactive) | 1.04 (inactive) |
| COC(=O)C1=C(C)NC(C)=C(C(=O)OCCN(C)Cc2ccccc2)C1c1cccc([N+](=O)[O-])c1 (stereo unspecified) [Nicardipine hydrochloride] (20 µM) | 1.11 | 0.934 | 1.01 | 1.18 | 0.982 (inactive) | 0.981 (inactive) | 0.915 (inactive) | 1.04 (inactive) | 0.999 (inactive) | 0.995 (inactive) | 0.99 (inactive) | 0.858 (inactive) |
| CO[C@@H]1[C@@H](O[C@@H]2O[C@H](C)[C@@H](O[C@H]3C[C@@](C)(O)[C@@H](OC(=O)CC(C)C)[C@H](C)O3)[C@H](N(C)C)[C@H]2O)[C@@H](CC=O)C[C@@H](C)[C@@H](O)/C=C/C=C/C[C@@H](C)OC(=O)C[C@H]1OC(C)=O [Josamycin] (20 µM) | 0.00305 | 0.881 | 0.953 | 0.124 | 0.572 (inactive) | 0.0546 (active) | 0.135 (active) | 0.708 (inactive) | 1.08 (inactive) | 1.34 (active) | 1.06 (inactive) | 0.116 (active) |
